# Bioassay records: PubChem, several laboratories
# Sampled rows, rich in hits. Any-hit rate of the full collection: about 12%.
# Insulin prom inh = TRM-6 insulin promoter activity inhibition; inhibition, % at 2 µM; 130,000 compounds, 0.9% hits; AID 1273; TRM-6 cells (human fetal islet line), insulin promoter-eGFP reporter, imaging; reporter expression induced with tamoxifen;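 active means inhibition above the mean plus 3 SD, with well images judged a real hit on visual review, cut at about 60% in these data, passing the limit was not always enough; inconclusive means inhibition over the cutoff but images rejected on review; inactive means inhibition not above the cutoff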
# ROMK primary = human ROMK K+ channel modulation, primary screen; P48048; Tet-inducible ROMK, thallium flux fluorescence; actives lie on both sides; B-score at 10 µM; 130,000 compounds, 2% hits;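 active means signal ratio slope over the read window, or its plate-corrected B-score, at least 3 SD from the plate mean, either direction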;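 further: B-score of the F/F0 ratio slope over 7 to 12 s after thallium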
# Target sequence (P48048 whole entry, looked up): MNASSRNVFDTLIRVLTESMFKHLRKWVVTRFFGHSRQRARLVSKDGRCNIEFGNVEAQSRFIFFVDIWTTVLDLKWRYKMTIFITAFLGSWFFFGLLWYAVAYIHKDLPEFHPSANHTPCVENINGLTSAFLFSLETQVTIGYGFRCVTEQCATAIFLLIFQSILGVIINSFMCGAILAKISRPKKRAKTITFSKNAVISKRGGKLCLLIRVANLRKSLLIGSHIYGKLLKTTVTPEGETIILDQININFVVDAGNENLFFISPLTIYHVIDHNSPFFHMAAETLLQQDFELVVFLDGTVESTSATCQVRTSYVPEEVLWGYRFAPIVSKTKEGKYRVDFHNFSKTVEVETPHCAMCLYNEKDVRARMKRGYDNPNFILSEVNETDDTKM
# WT yeast gro inh = growth inhibition of WT yeast, mitochondrial fusion screen. mitochondrial fusion phenotypic screen, WT strain. inhibition, % at 10 µM. 190,000 compounds, 2.1% hits; in the data active means inhibition above about 58%; tested in S. cerevisiae
# Insulin prom up = MIN6 insulin promoter up-regulation. MIN6 insulin promoter-GFP reporter, high-content imaging; active compounds read high. z-score at 5 µM. 190,000 compounds, 0.3% hits;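 active means z-score above 3 at 5 µM with at least 500 cells counted in the well; inconclusive means wells under 500 cells, flagged as cytotoxic or low count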
# Cl transport mod = modulators of human KCC2 chloride dependent transport | 190,000 compounds, 2.2% hits | B-score of Tl+ flux slope (higher = more flux/activation; lower = inhibition) at 10 µM | Q9H2X9 | KCC2 cells, thallium flux FluoZin-2 fluorescence;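 active means thallium flux slope and its plate-corrected score both differing from the plate sample mean at a set confidence after two filtering rounds, in either direction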;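 further: slope of fluorescence scaled to starting intensity during 10 to 20 s after thallium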
# L major viab = Leishmania major promastigote growth inhibition | Leishmania major promastigotes, resazurin fluorescence viability | inhibition, % at 10 µM | 200,000 compounds, 9% hits | AID 1063; in the data active means inhibition above about 50%;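 further: promastigotes grown with compound for 44 hours at 28 °C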
# KCC2 sec1 = KCC2 (human) modulation, secondary assay; normalised thallium flux (F/F0 slope) at 10 µM; AID 1713; 3,700 compounds, 15% hits; shares compounds with Cl transport mod; HEK293-KCC2, thallium flux, FluoZin2 fluorescence; active compounds read high;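 active means thallium flux slope above the same plate's solvent-only control mean plus 3 SD; inconclusive means the two replicate wells disagree; inactive means no significant difference from solvent-only control wells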
# KCC2 bumet counter = thallium flux persisting under bumetanide in KCC2 cells, counter-screen secondary assay | normalized thallium flux at 10 µM | HEK293-KCC2 + bumetanide/ouabain, thallium flux FluoZin2; active compounds read high | shares compounds with Cl transport mod | 3,700 compounds, 49% hits;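 active means thallium entry rate above the same plate's blocked-transporter control wells by more than 3 SD; inconclusive means the two repeat wells disagree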;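 further: raw slope of fluorescence over initial fluorescence between 10 and 20 s after thallium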
# KCC2 secondary2 = confirmation of human KCC2 transport modulators; normalized thallium flux at 10 µM; shares compounds with Cl transport mod; 3,700 compounds, 23% hits; AID 1715; HEK293-KCC2, thallium flux FluoZin2 fluorescence; actives lie on both sides; F/F0 rise rate, 10–20 s post-thallium;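 active means thallium flux slope more than 3 SD above or below the plate's solvent-only control mean, mostly below; inconclusive means the two repeat wells disagreed; inactive means no significant shift from solvent-only controls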;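 further: raw slope with 0.1% DMSO as baseline and bumetanide as block control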
# HEK counter1 = parental HEK flux effect, counter-screen | shares compounds with Cl transport mod | HEK293 parental cells, thallium flux FluoZin2, ouabain; baseline-ratio fluorescence slope, 10–20 s after thallium | thallium flux rate (normalised fluorescence) at 10 µM | 3,700 compounds, 46% hits;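 active means thallium flux rate significantly above the same plate's solvent-only control wells, beyond their mean plus 3 SD; inconclusive means the two replicate wells gave conflicting results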
# KCC2 retest ouab = KCC2 (human) modulation, ouabain retest; shares compounds with Cl transport mod; HEK293-KCC2, thallium flux FluoZin2 fluorescence; bidirectional: low = inhibitor, high = activator; raw Tl+ flux slope (below DMSO = inhibition, above = activation) at 10 µM; 3,700 compounds, 48% hits;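 active means thallium flux slope beyond 3 SD from same-plate DMSO control mean in most replicates, usually higher, sometimes lower; inconclusive means repeat tests gave conflicting results; inactive means no significant difference from controls in most replicates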;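 further: slope of initial-normalized fluorescence between seconds 10 and 20 after thallium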
# HEK293 Tl flux2 = parental HEK flux effect, counter-screen 2; shares compounds with Cl transport mod; HEK293 parental, thallium flux FluoZin-2 fluorescence slope; thallium flux slope at 10 µM; 3,700 compounds, 33% hits;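 active means thallium flux slope above the same plate's solvent-control mean plus 3 SD in both duplicate wells; inconclusive means duplicate wells that disagreed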;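 further: run without ouabain in cells lacking the KCC2 cotransporter; slope of fluorescence scaled to its starting value between 10 and 20 s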
# * hit, by the source's call; i = inactive; ? = inconclusive; nt = no result given.
SMILES,Insulin prom inh,ROMK primary,WT yeast gro inh,Insulin prom up,Cl transport mod,L major viab,KCC2 sec1,KCC2 bumet counter,KCC2 secondary2,HEK counter1,KCC2 retest ouab,HEK293 Tl flux2
Cc1ccn2c(NC3CCCCC3)c(C(C)C)nc2c1,i,nt,23,-0.69,0.83,28,nt,nt,nt,nt,nt,nt
CCCCn1c(NC(=O)c2ccccc2)nc2ccccc21,nt,-0.49,35,-1.3,13*,96*,0.0099,0.03*,0.032,?,0.03*,?
COCCNC(=S)N/N=C(\C)c1cc2ccccc2o1,-113,-0.57,23,0.2,19*,-4,0.006,0.025*,?,0.022*,0.029*,0.018*
O=C(c1coc2ccccc2c1=O)N1CCN(c2cccc(C(F)(F)F)c2)CC1,-36,nt,12,-0.3,-4*,-1,0.011,0.0075,0.033,0.0074,0.022,0.01
COC(=O)C1C(=O)C2=C(CC1C)NC(C)=C(C(=O)OC(C)C)C2c1ccc(C)o1 (stereo not given),6,-0.076,35,-0.78,nt,2,0.0092,0.0054,0.029,0.0071,0.02,0.0092
NC(=S)N=Nc1c(O)n(CCCl)c2ccccc12,nt,0.81,21,0.32,13*,-5,0.024*,0.031*,?,0.018*,0.027*,0.019*
CCOC(=O)C1=C(C)Nc2nnnn2C1c1cccnc1 (stereo not given),23,nt,-2,0.29,nt,2,0.0066,0.004,0.028,0.0074,0.018,0.01
O=C(COC(=O)Cc1ccsc1)Nc1ccc(S(=O)(=O)N2CCOCC2)cc1,nt,nt,6,-0.27,-1.3,-1,nt,nt,nt,nt,nt,nt
c1coc(-c2nnc3sc(Cc4cccs4)nn23)c1,13,0.22,-2,-0.14,nt,-8,0.0061,0.0048,0.028,0.0078,?,0.01
Cc1onc(-c2ccccc2)c1C(=O)NC(=S)Nc1sc2c(c1C#N)CCC(C)C2 (stereo not given),nt,nt,-2,nt,21*,-4,?,0.058*,?,0.024*,0.037*,0.025*
CCOc1c(Cl)cc(CNCc2ccccn2)cc1OC,nt,-0.63,-22,-1.5,-0.53,-2,nt,nt,nt,nt,nt,nt
COc1cc(C)c(NC(=S)Nc2ccc(C)c(Cl)c2)cc1OC,0,0.74,-2,-0.09,nt,15,nt,nt,nt,nt,nt,nt
C/C(=N\NC(=O)Cn1cc([N+](=O)[O-])cn1)c1ccco1,nt,nt,nt,-0.33,0.03,nt,nt,nt,nt,nt,nt,nt
CC(=O)Nc1ccc(NC(=O)c2ccc(CSc3ccccc3)o2)cc1,82*,-0.51,-21,0.75,-4.1*,3,0.0062,0.0072,0.025*,0.0071,0.015*,?
O=C(Cn1cnc2c(nnn2Cc2ccccc2)c1=O)c1ccc(Cl)cc1,nt,nt,12,0.7,-4.1*,-10,0.01,?,?,0.008,0.018*,0.011
Cc1c(/C=N/NC(=O)c2ccccc2O)c2ccccn2c1C(=O)c1ccc(F)cc1,-84,-0.63,0,0.6,-3.8*,59*,0.018,?,0.03,0.0073,0.014,0.01
O=C(Nc1cc(S(=O)(=O)N2CCCCC2)ccc1Cl)c1ccccc1NS(=O)(=O)c1ccc(F)cc1,i,0.91,72*,-2,-4.8*,6,0.0083,0.0065,?,0.0056,?,0.0091
FC(F)(F)c1cccc(NCc2n[nH]c(=S)n2C2CCCCC2)c1,-27,-0.9,11,-0.58,5.9*,2,0.009,0.019*,0.035,?,?,0.011
CCOC(=O)C1C(=O)OC(C)(C)C1C(CC)C(=O)c1ccccc1 (stereo not given),nt,-0.01,16,0.75,-1.1,-6,nt,nt,nt,nt,nt,nt
CC(CCc1ccccc1)NC(=O)/C=C/c1ccc(Cl)cc1 (stereo not given),5,0.73,36,1.5,-8.1*,52*,0.0073,0.0056,0.027,0.0065,0.018,0.0093
O=C(CN1CC(=O)Oc2ccccc21)OCC(=O)c1ccc(F)cc1,-214,-0.45,-9,0.69,-0.0084,7,nt,nt,nt,nt,nt,nt
COc1cccc(/C=C/C(=O)Nc2cccc(C(C)=O)c2)c1OC,nt,-0.079,-4,0.86,-0.22,11,nt,nt,nt,nt,nt,nt
Cc1noc(/C=C/N(C)C)c1S(=O)(=O)N(C)CC(=O)NC1CCCCC1,nt,nt,14,0.29,-7.1*,-1,0.01,0.0072,0.03,?,?,0.01
COc1ccc(C)cc1NC(=O)C1COc2ccccc2O1 (stereo not given),-50,-0.45,8,-0.67,0.27,-7,nt,nt,nt,nt,nt,nt
COc1cc2ccccc2cc1C(=O)NC(=S)Nc1cc(C(=O)O)ccc1C,-67,1.1,17,-0.42,-7*,-8,0.008,0.0085*,0.033,0.0064,0.017*,0.01
SMILES,Insulin prom inh,ROMK primary,WT yeast gro inh,Insulin prom up,Cl transport mod,L major viab,KCC2 sec1,KCC2 bumet counter,KCC2 secondary2,HEK counter1,KCC2 retest ouab,HEK293 Tl flux2
COc1ccc(OC)c(C2C(C(=O)c3sc(C)nc3C)=C(O)C(=O)N2CCN2CCOCC2)c1 (stereo not given),-14,0.4,-3,-0.03,nt,0,nt,nt,nt,nt,nt,nt
O=C(c1ccc2c(=O)n(C3CCCC3)c(=S)[nH]c2c1)N1CCN(C2CCCCC2)CC1,nt,-1.3,0,0.99,8.3*,-1,0.0063,0.0098*,0.029,0.015*,0.021,0.013*
COc1cccc(-c2nnc(NC(=O)c3cccc(F)c3)o2)c1,nt,nt,62,0.18,33*,nt,?,0.1*,0.088*,0.085*,0.092*,0.083*
CS(=O)(=O)N(CC(=O)NCc1ccccc1)Cc1ccc(Cl)cc1,-22,nt,11,-0.33,-0.48,-3,nt,nt,nt,nt,nt,nt
COc1ccc(NC(=O)CSc2n[nH]c(N)n2)cc1OC,-332,-0.0043,3,-0.29,2.2,-8,nt,nt,nt,nt,nt,nt
CC(=O)Nc1ccc(NC(=O)c2ccc(C3SCC(=O)N3CCc3ccccc3)cc2)cc1 (stereo not given),-78,-0.98,2,-0.31,-0.9,45,nt,nt,nt,nt,nt,nt
O=C(OCn1ncc(Cl)c(Cl)c1=O)c1cccc(C(F)(F)F)c1,-42,nt,5,0.47,nt,59*,0.0092,?,0.033,0.0059*,0.015*,0.012
NC(=S)N=Nc1c(O)n(CCCl)c2ccc(Cl)cc12,nt,0.92,-18,-1.2,16*,-7,0.0075,0.041*,?,0.036*,0.047*,0.024*
CCn1c(O)c(N=NC(=O)c2cccs2)c2ccccc21,50,-0.4,15,-1.1,8.8*,11,?,0.029*,0.032,0.013*,0.027*,0.011*
CC(OC(=O)Cc1coc2cc3c(cc12)CCC3)C(=O)NCc1ccc2c(c1)OCO2 (stereo not given),29,0.86,10,-0.37,nt,-2,nt,nt,nt,nt,nt,nt
